We go through 8 compounds from PubChem BioAssay (NCI).

What all share (test): NCI-60 one-dose screen, 48 h (100 = growth as untreated, 0 = no growth, -100 = all killed)
Common to all, as to conditions: 10 µM unless noted

Assay [1] relates to NCI-H23 lung.
The test system of assay [2] is NCI-H226 lung.
Assay [3] deals with NCI-H322M lung.
The subject of assay [4] is HOP-62 NSCLC.
Assay [5] concerns NCI-H460 lung.
Assay [6] deals with HOP-92 NSCLC.
Assay [7] relates to NCI-H522 lung.
The test system of assay [8] is A549/ATCC NSCLC.
Assay [9] has as its system 786-0 renal.
For assay [10], the system named is COLO 205 colon.
In assay [11] the test system is DU-145 prostate.
The subject of assay [12] is K-562 leukemia.
Assay [13] deals with MALME-3M melanoma.
Assay [14] concerns MDA-MB-231 breast.
Assay [15] has as its system RXF 393 renal.
In assay [16] the test system is SF-268 CNS.
Assay [17] concerns SF-295 CNS.
Assay [18] relates to SF-539 CNS.
For assay [19], the system named is UACC-257 melanoma.
For assay [20], the system named is M14 melanoma.

The panel holds about 83,000 compounds, 20% with a hit somewhere; the sample as a whole holds those more often.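 Treatment: one concentration, 48 hours, 96-well format. Scoring: percent growth, with anything below 10 considered active.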 Unmarked numbers belong to inactive results. Calls of active or inactive are those of the source.

Regarding `COc1cc2cc(Oc3ccc(NC(=O)Nc4cc(C(F)(F)F)cc(C(F)(F)F)c4)cc3)c(C)nc2cc1OCCN1CCOCC1`, the growth in [1] is 7.96% (active); in assay [2], 40.2%; in assay [3], 49.5%; in assay [4], 28.8%; in [5], 9.99% (active); in [6], -14.2% (active). Also, the growth in assay [7] was 15%; in assay [8], 11.8%; in [9], 30.9%; in [10], -22.9% (active); in [11] it was 24.9%; in assay [12] it was 6.68% (active). Also, the growth in assay [13] is 28.1%; in assay [14] it was 1.49% (active); in assay [15], 26%; in [16], 27.8%; in assay [17], 7.59% (active); in [18] it was 38.5%. Also, the growth is 7.28% (active) in [19] and 17.6% in assay [20].

Take `CN1C(=O)N(C)C2Nn3c(s/c(=C\c4ccccc4)c3=O)=NC21` (stereo not given): the growth in assay [1] was 101%; in [2], 94.2%; in [3] it was 97%; in [4] it was 97.8%; in assay [5], 108%; in assay [6], 100%. The growth in assay [7] was 87.1%; in assay [8] it was 94.8%; in assay [9], 101%; in assay [10], 111%; in assay [11], 106%; in assay [12], 92.8%. The growth is 101% in [13]; 98.1% in assay [14]; 106% in [15]; 93.9% in assay [16]; 104% in [17]; 100% in [18]. Besides, the growth is 94.1% in assay [19] and 97.8% in assay [20].

With `CNc1nc2c(s1)C(c1cccc(F)c1)CC(=O)N2` (stereo not given), the growth is 100% in assay [1]; 90.3% in assay [2]; 99.1% in assay [3]; 93.3% in [4]; 106% in assay [5]; 93.4% in assay [6]. Moreover, the growth is 87.4% in [7]; 106% in assay [8]; 97.4% in [9]; 110% in [10]; 106% in assay [11]; 95.6% in assay [12]. Also, the growth was 110% in assay [13]; 104% in [14]; 93.9% in assay [15]; 94.1% in assay [16]; 104% in assay [17]; 92% in assay [18]. In addition, the values for the growth in [19] and in assay [20] were 107% and 106%, respectively.

Regarding `COc1ccc2sc3c(NCCCN(C)C)nc4ccccc4c3c(=O)c2c1`, the growth in assay [1] was 56.7%; in assay [2] it was 82.4%; in assay [3], 80.3%; in assay [4] it was 74.7%; in assay [5], -69.5% (active); in [6], 20%. Besides, the growth in assay [7] is 79.4%; in assay [8], 73.9%; in assay [9], 68.5%; in assay [10], -1.26% (active); in assay [11], 41.3%; in [12], -21.9% (active). Besides, the growth in assay [13] was 58%; in assay [14] it was -6.11% (active); in assay [15], 44.1%; in assay [16], 66.4%; in assay [17], 83.7%; in assay [18], 1.35% (active). Further, the growth in assay [19] was 76.7%; in assay [20] it was -57.8% (active).

For `Fc1cc(-c2nnc3n2NC(=Nc2ccc(Cl)cc2)CS3)c(Cl)cc1Cl`, the growth in assay [1] is 79.3%; in assay [2], 122%; in [3], 100%; in assay [4], 73.6%; in assay [5], 96.5%; in assay [6], -18.6% (active). The growth was 76.3% in assay [7]; 87.5% in assay [8]; 81.9% in assay [9]; 95.6% in assay [10]; 97.8% in assay [11]; 51.5% in assay [12]. For the same compound, the growth in assay [13] is 105%; in assay [14], 104%; in assay [15], 89.8%; in assay [16], 91.7%; in [17], 81.5%; in assay [18], 98.6%. The growth in [19] was 92.5%; in [20], 92.4%.

Take `CN1CCN(CC(=O)N2c3cccc4cccc(c34)N(C(=O)CN3CCN(C)CC3)C2c2cn(-c3ccccc3)nc2-c2cccc([N+](=O)[O-])c2)CC1`: the growth in assay [1] is 1.14% (active); in assay [2], 88.2%; in [3], 32.9%; in assay [4], -20.2% (active); in assay [5], 1.88% (active); in assay [6], 42.9%. The growth in assay [7] is -3.45% (active); in [8], 15.7%; in assay [9] it was -83.4% (active); in assay [10], -68.5% (active); in assay [11] it was 28.7%; in assay [12] it was -43.9% (active). Further, the growth in [13] was -86.7% (active); in [14], -60.9% (active); in assay [15], -19.1% (active); in assay [16], 7.89% (active); in assay [17] it was -67.1% (active); in [18] it was -86.1% (active). Also, the growth was -75.9% (active) in [19] and -81.7% (active) in assay [20].

Take `COc1cc(C(=O)c2cc(C)c3[nH]c4ccc(C)cc4c3c2C)cc(OC)c1OC`: the growth in assay [1] is 16.7%; in assay [2] it was 54.4%; in [3], 39.9%; in [4], 38.9%; in assay [5], 6.57% (active); in assay [6], 29.2%. Besides, the growth is 19.8% in [7]; 20.9% in assay [8]; 19.4% in [9]; -19.2% (active) in assay [10]; 1.16% (active) in [11]; 11.5% in assay [12]. The growth in [13] is 34.3%; in [14], 27.6%; in assay [15] it was 36.8%; in [16] it was 29.3%; in [17], 11.7%; in [18], 0.519% (active). The growth is 68.8% in assay [19] and 23.7% in assay [20].

`COc1ccc(CNC(=O)C(=O)[C@H](Cc2ccccc2)NC(=O)c2[nH]c3ccccc3c(=O)c2C)cc1`: the growth in [1] was 101%; in assay [2] it was 103%; in assay [3], 96.8%; in assay [4] it was 102%; in assay [5], 108%; in assay [6], 117%. Moreover, the growth in [7] is 96.4%; in assay [8], 95.6%; in assay [9], 102%; in assay [10], 113%; in [11] it was 104%; in assay [12], 92.9%. For the same compound, the growth in assay [13] was 107%; in [14] it was 95.6%; in assay [15] it was 104%; in assay [16], 101%; in assay [17], 103%; in assay [18] it was 98.7%. Besides, the results for the growth in assay [19] and in [20] were 98.9% and 99.6%, respectively.
